Data reported in PubChem BioAssay (NCI).
This is part of a sample that, as a whole, favours compounds with a hit. Of some 83,000 tested, about 20% had one in any assay.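 Note: values are percent growth. 100 is the growth of untreated cells, values between 100 and 0 indicate rising inhibition; between -100 and 0 indicates cell death.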 Unmarked numbers belong to inactive results. Active and inactive are the calls of the source. The calls were made as follows: active = growth percent below 10; inactive = the rest.

Tests used:
Assay in all cases: NCI-60 one-dose screen, 48 h (100 = growth as untreated, 0 = no growth, -100 = all killed)
SK-MEL-2 melanoma = settings: 10 µM unless noted
EKVX NSCLC = settings: 10 µM
SN12C renal = settings: 10 µM unless noted
UO-31 renal = settings: 10 µM unless noted
TK-10 renal = settings: 10 µM unless noted
ACHN renal = settings: 10 µM unless noted
CAKI-1 renal = settings: 10 µM unless noted
A498 renal = settings: 10 µM unless noted
CCRF-CEM leukemia = settings: 10 µM
MOLT-4 leukemia = settings: 10 µM unless noted

| Structure (SMILES) | growth (SK-MEL-2 melanoma) [%] | growth (EKVX NSCLC) [%] | growth (SN12C renal) [%] | growth (UO-31 renal) | growth (TK-10 renal) [%] | growth (ACHN renal) | growth (CAKI-1 renal) | growth (A498 renal) | growth (CCRF-CEM leukemia) | growth (MOLT-4 leukemia) |
| --- | --- | --- | --- | --- | --- | --- | --- | --- | --- | --- |
| COc1ccc(C2C3(C#N)C(N)=NC(=C(C#N)C#N)C23C#N)cc1OC (centres undefined) | 104 | 94.6 | 109 | 91% | 114 | 106% | 86.9% | 101% | 92.3% | 102% |
| CCn1cc(C(=O)O)c(=O)c2cc(F)c(N3CCN(S(=O)(=O)c4ccc(Cl)cc4)CC3)cc21 | 43.8 | 78.1 | 11.6 | 51.1% | 53.6 | 28.7% | 43.6% | -6.18% (active) | -0.845% (active) | 23.6% |
| COc1cc(-c2nc(/C=C3/C(=O)Nc4ccccc43)c3ccccn23)cc(OC)c1OC | 43.7 | 102 | 79.3 | 41.9% | 120 | 58.6% | 58.2% | 111% | 72.7% |  |
| CCC(CCCN1C(=O)c2ccccc2C1=O)Nc1cc(OC)cc2cccnc12 (centres undefined) | 97.8 | 97.2 | 99.3 | 94.8% | 136 | 103% | 111% | 84.3% | 84.5% |  |
| COCC(=O)NNc1[nH]c(-c2ccc(OC)cc2)cc1C#N | 108 | 112 | 112 | 95.4% | 92.7 | 110% | 105% | 116% | 55.9% | 81.8% |
| CCCOC(=O)c1c(C)n(C)c2scc[n+]12 | 76.4 | 43 | 92.4 | 81.3% | 104 | 85.8% | 58.7% | 48.8% | -67.1% (active) | -44.4% (active) |
| O=C1c2cc([N+](=O)[O-])ccc2-c2cc(Cl)c(NC(=O)C(F)(F)F)cc21 | 97.1 | 73.3 | 112 | 93.2% | 129 | 99.5% | 97.2% | 101% | 96.6% | 94% |
| CC[C@@H](C)/C=C(C)/C=C/C(=O)c1c(O)c(-c2ccc(OC(=O)[C@@]34CC[C@@](C)(C(=O)O3)C4(C)C)cc2)cn(O)c1=O | 17.8 | 22.3 | 30.4 | -26.4% (active) | 44.9 | 9.64% (active) | -27% (active) | 49.8% |  |  |
| COc1ccc(OC)c(Cn2cc3c(c2)-c2oncc2CC3)c1 | 45 | 42 | 45.9 | 41.9% | 68.9 | 55.8% | 12.5% | 24.2% | 16% | 28.7% |
| CCOC(=O)C1=C(C(F)(F)F)NC(=S)NC1CN1C(=O)c2ccccc2C1=O (centres undefined) | 100 | 113 | 105 | 98.1% | 107 | 105% | 88.3% | 133% | 40.7% | 93.7% |
| COC(=O)C1CC(=O)N(C(=O)Nc2ccc(Cl)cc2Cl)C1 (centres undefined) | 108 | 96.5 | 101 | 84.1% | 112 | 99.9% | 95.6% | 115% | 103% |  |
| O=C1C(Cl)=C(SC2=NCCN2)C(=O)c2ccccc21 | 66.7 | 94.4 | 74 | 48.3% | 173 | 83.5% | 93.9% | 119% | 61.7% | 68.9% |
| COc1cc2oc(-c3ccc(NC(=O)c4ccccc4)cc3)cc(=O)c2c(OC)c1OC | 92.1 | 90.8 | 83.7 | 88.7% | 91.8 | 83.5% | 96.8% | 90.9% | 82.2% | 92.2% |
| COc1cc2c(/C=C3\C(=O)Nc4ccc(Br)cc43)c(Cl)n(C)c2cc1C | 29.7 | 42.1 | 35.5 | 31.6% | 31.2 | 29.5% | 69.7% | 3.37% (active) | -11.7% (active) |  |
